ST2 inh: inhibitors of human ST2 (IL1RL1) binding to IL-33. 78,000 compounds, 2.3% hits. Q01638. inhibition, % for hits at 17 µM. AlphaLISA ST2-Fc/biotin-IL-33 interaction, 1 h; in the data active = inhibition above about 30%
Target sequence (Q01638 whole entry, looked up): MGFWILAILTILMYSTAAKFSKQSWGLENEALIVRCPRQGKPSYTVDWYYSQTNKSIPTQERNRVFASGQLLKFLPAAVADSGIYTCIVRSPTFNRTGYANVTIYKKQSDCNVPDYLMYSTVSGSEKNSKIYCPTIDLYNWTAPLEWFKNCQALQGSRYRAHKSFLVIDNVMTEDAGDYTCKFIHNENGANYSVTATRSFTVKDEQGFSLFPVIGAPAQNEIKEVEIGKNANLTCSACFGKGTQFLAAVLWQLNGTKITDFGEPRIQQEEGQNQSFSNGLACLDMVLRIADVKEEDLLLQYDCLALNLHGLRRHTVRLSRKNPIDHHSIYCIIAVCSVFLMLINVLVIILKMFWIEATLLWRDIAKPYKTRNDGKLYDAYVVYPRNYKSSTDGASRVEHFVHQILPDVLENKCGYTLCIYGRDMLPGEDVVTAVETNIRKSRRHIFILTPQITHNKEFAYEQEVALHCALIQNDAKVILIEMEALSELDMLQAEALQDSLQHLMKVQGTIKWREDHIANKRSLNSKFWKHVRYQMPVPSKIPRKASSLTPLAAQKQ
Numbers without * were called inactive; i = inactive; ! = repeats disagree. The sample as a whole holds a higher share of hits than the screen did.

SMILES	ST2 inh
CCOC(=O)C1(Cc2ccccc2)CCCN(C(=O)C#Cc2ccccc2)C1 (stereo not given)	42%*
COc1ccc(C(Nc2ccccn2)c2ccc3ccc(C)nc3c2O)cc1C (stereo not given)	31%*
Cc1ccc(-n2c(SCC(=O)N3CCCCCC3)nc3c(c2=O)SCC3)cc1	i
CC(C)c1cc(NC2CC(=O)N(CC(C)(C)C)C2)nc(C(F)(F)F)n1 (stereo not given)	31%*
COc1ccc2nc3c(nc2c1)C(=O)c1ccccc1-3	32%*
COc1cc(NCCNC(=O)c2ccncc2)ncn1	i
COc1ccc(/C=C2\SC(N3CCOCC3)=NC2=O)c(OC)c1	i
O=C1Nc2ccc(Br)cc2C(=O)N2CCN(C(=O)c3ccccc3)C[C@H]12	i
COCC(O)CS(=O)Cc1ccccc1 (stereo not given)	i
COc1ccc(/C=C2\C(=O)Nc3ccc(Br)cc32)c(OC)c1OC	i
COc1cccc(-c2ccccc2NC(=O)C2CCN(Cc3ccc4nonc4c3)CC2)c1	i
CC(C)CC(C(=O)Nc1cccc(Cl)c1)N1C(=O)c2ccccc2C1=O (stereo not given)	i
O=C(Nc1ccccc1N1CCOCC1)c1ccccc1Br	i
CCOc1ccc(C2Oc3c(cc(Br)cc3OC)C=C2[N+](=O)[O-])cc1OC (stereo not given)	36%*
COc1cc(C2N(Cc3ccccc3)CCN2Cc2ccccc2)ccc1O	i
Cn1c(=O)c(Cc2ccccc2F)nc2ccccc21	i
N#Cc1c(N)sc2c1CCCC2	31%*
COc1cccc(C2C(N3C(=O)c4ccccc4C3=O)C(=O)N2c2ccc(C)c(F)c2)c1 (stereo not given)	i
Cc1c(C(C)NCCCc2ccccc2)cnn1-c1cccc(F)c1 (stereo not given)	i
CC(=O)NC(=O)c1cc2cc(Br)ccc2oc1=Nc1ccc(C(F)(F)F)cc1	i
Fc1ccccc1CN1CCN(c2ccccn2)CC1	i
O=C(NC1CCCCC1)O[C@@H]1CO[C@H]2[C@@H]1OC[C@@H]2Nc1nccc(-c2ccc(-c3ccccc3)cc2)n1	i
COc1ccccc1C1C=C(Nc2ccc(C)cc2)C(=O)N1c1ccc(C)cc1 (stereo not given)	i
CC(=O)c1ccc(S(=O)(=O)N2CCCC(C(=O)c3cccc(OC(C)C)c3)C2)cc1 (stereo not given)	i
Cc1ccc(-n2ncc3c(=O)n(-c4ccc(C)c(C)c4)c(C)nc32)cc1	i
SMILES	ST2 inh
CC(C)N1C(=O)CO[C@H]2CN(Cc3ncc[nH]3)C[C@H]21	i
O=[N+]([O-])c1cc(Nc2ccccc2)c(C=Nc2ccccc2)c([N+](=O)[O-])c1	66%*
COc1ccc(OC)c(NC(=O)c2ccccc2Br)c1	i
OC[C@H]1O[C@@H](OCc2ccccc2)[C@H](O)[C@@H](O)[C@@H]1O	i
COc1cc2c3c(c1)C(C)=CC(C)(C)N3C(=O)C2=O	70%*
O=C(CN1C(=O)C2CCCCN2C(=O)c2ccccc21)N1CCN(Cc2ccccc2)CC1 (stereo not given)	i
O=[N+]([O-])c1ccccc1CN1CCN(c2ccccn2)CC1	i
Cc1ccc(Nc2cc(C)nc(Nc3ccc(NC(=O)c4ccc(Br)o4)cc3)n2)cc1	i
O=C(N1CCCCC1)[n+]1ccc(N2CCOCC2)cc1	i
CCOc1cc(Br)cc(C=O)c1O	i
COc1ccc(Nc2cc(C)nc(Nc3ccc(NC(=O)c4ccc(F)cc4)cc3)n2)cc1	i
c1ccc2c3c([nH]c2c1)CN(c1nc(C2CCCC2)nc2c1CNC2)CC3	i
Cc1cc(C)n(-c2cccc(CN(C)C(=O)c3cn(CC4CCCO4)nn3)c2)n1 (stereo not given)	i
COc1ccccc1/C=C1N=C(/C=C/c2ccccc2OC)OC\1=O	37%*
CCN(C(=O)c1cc2cc3ccc(OC)cc3nc2s1)c1cc(OC)ccc1OC	31%*
COc1ccc(OCc2ccc(F)cc2)c(/C=C2\C(=O)NN(c3ccccc3)C2=O)c1	i
Cc1c(NC(=O)C(c2ccccc2)c2ccccc2)c(=O)n(-c2ccccc2)n1C	i
COc1ccccc1Oc1ccc2c(c1)C(=O)N(c1ccccc1C(=O)O)C2=O	i
COc1cccc(C2C(N3C(=O)c4ccccc4C3=O)C(=O)N2c2ccc(C)c(C)c2)c1 (stereo not given)	i
Cc1ccc(NC(=O)c2cnccn2)c(Br)c1	39%*
Cc1ccccc1Cn1c(=O)n(CCCC(=O)NCc2ccco2)c(=O)c2sccc21	33%*!
CC1(C)CC(NC2CC(C)(C)NC(C)(C)C2)CC(C)(C)N1	i
COc1ccccc1CNc1ccc([N+](=O)[O-])cn1	i
CCN(CC)C(=NS(=O)(=O)c1ccc(C)cc1)c1ccc(F)cc1	i
O=C(Nc1cccc(C(F)(F)F)c1)O[C@@H]1CO[C@H]2[C@@H]1OC[C@@H]2n1nnnc1SC1CCCC1	i
SMILES	ST2 inh
COc1cc(C2CC(=O)N(Cc3ccccc3)c3ccccc3S2)cc(OC)c1OC (stereo not given)	i
CCOc1ccc(-n2c(C)nc3c(cnn3-c3ccc(F)cc3)c2=O)cc1	i
CCC1Oc2ccccc2N(CC(=O)NCCN2CCCC2)C1=O (stereo not given)	i
COc1ccc(NC(=O)CCCn2nc([N+](=O)[O-])cc2C)c(OC)c1	i
COc1ccccc1C(CC(=O)O)c1ccco1 (stereo not given)	i
COc1ccc(-c2cc(-c3ccccc3)nc(=O)[nH]2)cc1	i
CCN(c1ccc(C)c(C)c1)S(=O)(=O)c1cc(Br)cc2c1N(C(C)=O)C(C)C2 (stereo not given)	i
O=C(CSc1nc2ccccc2s1)c1ccccc1[N+](=O)[O-]	33%*
CCN1/C(=C2\C(=O)N(c3ccc(Cl)cc3)N=C2C)C=Cc2ccccc21	i
NC(=O)Cn1nc2c3c(cccc3c1=O)-c1ccccc1-2	i
COc1ccc([N+](=O)[O-])cc1NC(=O)C1CCCNC1=O (stereo not given)	i
Nc1c(C(=O)Nc2ccc(F)cc2)nnn1Cc1ccc(F)cc1Cl	i
Cc1c(C#N)c2ccccc2n1CC(=O)NCC1CCCO1 (stereo not given)	i
COc1ccc(C(=O)c2ccc([N+](=O)[O-])cc2)cc1S(=O)(=O)Nc1ccc(C)cc1	i
Cc1ccc(S(=O)(=O)Nc2cc(C)c(O)c(Br)c2)cc1	i
CCOc1ccc(N=c2scc(-c3ccc(C)cc3)n2C)cc1	43%*
Cc1cc2c(c(=O)o1)C(c1ccccc1OCc1ccccc1Cl)C(C#N)=C(N)O2 (stereo not given)	i
Cc1cc(C)c([N+](=O)[O-])cc1NC(=O)c1cc2c(C)nn(-c3ccccc3)c2s1	i
O=c1cc(-c2ccccc2)c2ccc(O)cc2o1	i
N#C/C(=C\c1ccccc1[N+](=O)[O-])c1nc(-c2ccc(Cl)cc2)cs1	31%*
O=C(O)C1C2C=CC3(CN(CCCN4CCOCC4)C(=O)C13)O2 (stereo not given)	i
c1ccc(OCCCN2CCOCC2)cc1	i
COc1ccc(C2=Nn3c(nnc3-c3ccccc3)SC2)cc1	i
Brc1ccc(Nc2nc(-c3ccccn3)cs2)cc1	i
COc1cccc(NC(=O)N[C@H]2C[C@@H](c3nc(-c4ccccc4)no3)N(C)C2)c1	i
O=C(O)c1cccc(N=Cc2cccc([N+](=O)[O-])c2O)c1	i
CC(=O)c1cccc(CN2CCOC(Cc3ccc(F)cc3)C2)c1 (stereo not given)	i
